Sampled rows, rich in hits. Any-hit rate of the full collection: about 11%.
IMPase cell inh – cell-permeable inhibitors of inositol monophosphatase (IMPase) | 120,000 tested, under 10 active | P97697 | CHO-M1 cells, IP1 accumulation, HTRF TR-FRET ratio | inhibition (IP1 accumulation), % at 46.1 µM; active = well fitted curve in the direction sought with a large enough effect in the signal ratio, not every such curve was filed as active; inconclusive = small, poorly fitted or top-dose-only effect, or a change in a side signal; inactive = no such curve, though single readings can be large or run the other way; the % refers to the signal ratio;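 note: cells stimulated with carbachol in lithium chloride buffer; higher means more IMPase inhibition seen as more IP1 and lower FRET ratio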
Target sequence (P97697 whole entry, looked up): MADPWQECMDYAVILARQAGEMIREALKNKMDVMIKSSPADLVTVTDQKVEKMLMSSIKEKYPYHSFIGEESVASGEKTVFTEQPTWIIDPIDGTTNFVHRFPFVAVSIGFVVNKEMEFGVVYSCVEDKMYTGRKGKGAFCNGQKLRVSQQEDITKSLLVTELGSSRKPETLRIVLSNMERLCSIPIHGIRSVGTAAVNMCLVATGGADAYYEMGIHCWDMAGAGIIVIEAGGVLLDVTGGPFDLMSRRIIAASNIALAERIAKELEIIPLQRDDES
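Carbachol-driven Gq signalling in CHO-M1 cells (2000/well) generates IP1. Compounds that block IMPase raise IP1 and so reduce the FRET signal from Eu-anti-IP1 and d2-IP1 after a 10 min room-temperature lysis.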
PNC inhibitor – perinucleolar compartment assembly inhibition. PC3M PTB-GFP, PNC prevalence imaging, 16 h; stronger effect = lower value. activity change (PNC), negative = inhibition, % at 10 µM. actives 3.1% (n = 140,000);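 active = readout at or below -70, meaning at least 70% loss of cells showing the perinucleolar compartment, a nuclear body marking cancer cells; inconclusive = readout between -30 and a set limit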
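Compounds are pinned in duplicate onto adhered PC3M cells stably expressing GFP-tagged PTB and incubated 16 h at 37 C. Cells are then fixed, nuclei stained with Hoechst, and PNC-positive cells counted.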
ALOX12 inhib – 12-hLO (ALOX12) enzyme inhibition; actives 0.12% (n = 150,000); Potency, µM (series often up to 57.1 µM), hits mostly inhibitors; AID 1452; purified 12-hLO, xylenol orange hydroperoxide absorbance; note: nearly all actives have a fitted effect of over 55% in size
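Purified human 12hLO (150 nM), preincubated 15 min with compound, then 40 uM arachidonic acid for 30 min, room temperature, Hepes pH 7.0 with 0.01% Triton X-100. Hydroperoxide detected by ferrous iron/xylenol orange; 573/405 nm absorbance ratio gives reaction progress.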
HPGD block – HPGD (human) dehydrogenase inhibition | purified HPGD, NADH fluorescence kinetic, PGE2 substrate | Potency, µM, usual class: inhibitors | actives 4.3% (n = 150,000) | P15428 | AID 894; active = well fitted inhibition curve with a large enough effect, not every such curve was filed as active; inconclusive = small, poorly fitted or top-dose-only effect, or another doubt; inactive = no such curve, though single readings can be large or run the other way
Target sequence (P15428 whole entry, looked up): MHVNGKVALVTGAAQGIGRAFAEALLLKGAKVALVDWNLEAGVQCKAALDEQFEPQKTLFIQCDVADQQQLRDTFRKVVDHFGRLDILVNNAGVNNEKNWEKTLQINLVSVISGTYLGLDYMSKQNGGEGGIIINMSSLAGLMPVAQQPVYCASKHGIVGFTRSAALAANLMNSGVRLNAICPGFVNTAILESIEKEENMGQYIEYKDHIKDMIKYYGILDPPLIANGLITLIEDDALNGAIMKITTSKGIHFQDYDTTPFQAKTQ
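20 nM HPGD preincubated 15 min at room temperature with compound in 50 mM Tris-HCl pH 8, 0.01% Tween 20. Started with 1 mM NAD+ and 30 uM prostaglandin E2; NADH fluorescence (360/450 nm) read 5 times over 30-s intervals, last minus first.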
ALDH1A1 inh – ALDH1A1 (human) enzyme inhibition; actives 7.3% (n = 220,000); Potency, µM (doses to about 75.3 µM), most hits filed as inhibitors; Purified ALDH1A1, NADH fluorescence, propionaldehyde substrate; active = well fitted inhibition curve with a large enough effect, not every such curve was filed as active; inconclusive = small, poorly fitted or top-dose-only effect, or another doubt; inactive = no such curve, though single readings can be large or run the other way
IMPase Li cell – IMPase inhibition in cells with lithium potentiation. CHO-M1 cells, IP1 TR-FRET (IP-One), carbachol + lithium. Potency, µM (titrated, usually from 59.4 µM), hits mostly inhibitors. actives 0.35% (n = 210,000);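 note: IP1 builds up when IMPase is blocked and the TR-FRET signal falls; nearly all actives have a fitted effect of over 50% in size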
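Concentration–response in CHO-M1 cells, lithium-potentiated; 30 min at 37C. IP1 detected by competitive TR-FRET after 10 min lysis at RT. Hill-fitted AC50.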
A number is an active result; i = inactive; ? = inconclusive; nt = no result shown; [ ] = another dose, or the depositor's remark. Unless noted, calls come from the whole dose curve; as a rule, active = well fitted curve in the direction sought with a large enough effect; inconclusive = small, poorly fitted or top-dose-only effect, or another doubt; inactive = no such curve, though single readings can be large; an effect the other way counts as inactive or inconclusive.

SMILES	IMPase cell inh	PNC inhibitor	ALOX12 inhib	HPGD block	ALDH1A1 inh	IMPase Li cell
CC1=Nc2cc(C(=O)NCCc3ccc(Cl)cc3)ccc2Sc2ccc(C)cc21	i	nt	nt	nt	nt	nt
CS(=O)(=O)c1ccc2nc(NC(=O)Oc3ccccc3)sc2c1	i	i	i	i	3.2µM	?
CCOC(=O)c1sc2ncn(/N=C/N(C)C)c(=O)c2c1C	i	-86	i	i	i	i
COc1ccccc1OCc1nc(C#N)c(NCc2ccc(C)cc2)o1	i	nt	nt	nt	nt	nt
CCC(C)c1ccc(NC(=O)c2cccs2)cc1 (centres undefined)	i	i	i	i	i	i
COCCCNC(=O)/C=C/c1ccc(Cl)cc1	i	i	i	i	i	i
CC(C)Cc1nnc(NS(=O)(=O)Cc2ccccc2)s1	i	?	i	20µM	13µM	i
O=C(COC(=O)CCC(=O)c1cccs1)Nc1cc(S(=O)(=O)N2CCOCC2)ccc1Cl	i	i	i	i	22.4µM	i
COc1cc(/C=C2\SC(=S)N(NS(=O)(=O)c3ccc(C)cc3)C2=O)ccc1O	nt	nt	nt	nt	25µM	nt
COc1cccc(S(=O)(=O)Nc2ccc(C(=O)N3CCN(C(=O)c4ccco4)CC3)cc2)c1	i	i	i	i	18µM	i
COCCn1c(=O)c(-c2cccs2)nc2cnc(Oc3ccccc3)nc21	nt	nt	nt	nt	?	i
COc1ccc(C(C)=O)cc1CN1C(=O)NC2(CCCCCCC2)C1=O	nt	nt	nt	nt	6.31µM	i
COC(=O)CSc1nnc(-c2ccc(S(=O)(=O)N3CCCC3)cc2)n1C	i	?	i	i	?	i
COc1ccccc1C1=NNC(=Nc2cccc(S(=O)(=O)N(C)C)c2)SC1	nt	nt	nt	nt	35µM	i
CS(=O)(=O)N1CCN(c2ccccc2NC(=S)NC(=O)c2ccccc2[N+](=O)[O-])CC1	nt	nt	nt	nt	0.71µM	i
CCC(=O)Nc1ccc(NC(=O)CSc2nnnn2-c2ccc3c(c2)OCCO3)cc1	nt	nt	nt	nt	i	i
CCCCNc1nc(C)nc2c1nc(-c1ccccc1)n2C(C)CCCN(CC)CC (centres undefined)	nt	nt	i	?	?	i
O=C(O)CCc1ccc(-c2cccs2)n1CCC(=O)O	i	i	i	?	?	i
CCOC(=O)COc1cccc2c(=O)n(CC(=O)N3CCc4ccccc43)ccc12	i	-111	i	i	i	?
COC(=O)/C=C\CCc1coc(/C=C\CNC(=O)OC)n1	nt	nt	nt	nt	i[13.5 µM]	nt
CC(C1CC2CCC1C2)n1c(-c2ccco2)n[nH]c1=S (centres undefined)	nt	nt	nt	nt	14µM	i
COc1ccc(Oc2ncc3nc(-c4ccc(Cl)cc4)c(=O)n(C)c3n2)cc1	nt	nt	i	i	i	i
CCC/C=C(\CCC)C(NS(C)(=O)=O)c1ccccc1 (centres undefined)	nt	nt	i	i	i	i
CCOC(=O)Cc1csc(NC(=O)c2cccc(N3C(=O)CCC3=O)c2)n1	i	i	i	nt	?	nt
CC1Cc2c(COc3ccccc3)nc3c(c2CO1)CN(CCOc1ccccc1)CC3 (centres undefined)	nt	nt	nt	nt	i[13.5 µM]	nt
SMILES	IMPase cell inh	PNC inhibitor	ALOX12 inhib	HPGD block	ALDH1A1 inh	IMPase Li cell
CCN(CC)CCNC(=O)c1cc(Sc2nnc(C)s2)nc2ccccc12	nt	i	i	1.26µM	i	i
c1ccc(CO[C@H]2NCCN2Cc2ccccc2)cc1	nt	nt	i[11.4 µM]	i	i[13.5 µM]	i
CC(C)(C)c1ccc(C(=O)N2CCNCC2)cc1	i	i	i	?	i	i
O=C(c1ccccc1)N1CCCCC(S(=O)(=O)c2ccc3ccccc3c2)C1=O (centres undefined)	i	i	i	i	10µM	i
O=C(c1ccco1)N1CCC2(CC1)CN(c1ccc(-c3ccccc3)cc1)C2	nt	nt	i	i	i	i
CCOc1cc(C(=O)Nc2cc3c(cc2N2CCCC2)n(C)c(=O)c(=O)n3C)cc(OCC)c1OCC	i	nt	nt	nt	nt	nt
CCOC(=O)CSc1nc2ccccc2c(=O)n1-c1cccc(C)c1	i	nt	nt	nt	nt	nt

Screens as filed in PubChem.
